Data reported in PubChem BioAssay (Tox21).
Results filed as inconclusive are left out. Entries that show only a call come without a potency. The source made the active and inactive calls. The call rests on the fitted dose curve; in most records, active means well fitted cell-killing curve with a large enough effect in the repeat runs; inconclusive means weak or mixed curves, or effect the other way; inactive means no such curve, though single readings can be large or run the other way.

test: Caspase-3/7 induction in CHO-K1 cells by small molecules, qHTS cell viability counter screen (AID 1346979); details: CellTiter-Fluor fluorescence, 17 h; series mostly up to 92.4 µM; further: nearly all actives have a fitted effect of over 35% in size
Text: National Center for Advancing Translational Sciences [NCATS]
NIH Chemical Genomics Center [NCGC]
U.S. Environmental Protection Agency [EPA]
National Institutes of Environmental Health Sciences [NIEHS]
National Toxicology Program [NTP]
U.S. Food and Drug Administration [FDA]
Apoptosis is a process of programmed cell death and plays a central role in the development of multicellular organisms. It is a highly regulated process and induces cell death by activating caspases, which are the members of cysteine aspartic acid-specific protease (caspase) family. Caspases involved in apoptosis are classified by their mechanism of action as initiator caspases (caspase-2, -8, -9 and -10) and executioner caspases (caspase-3, -6, and -7). Inhibition of apoptosis results in number of cancers, autoimmune diseases, inflammatory diseases and viral infection. To identify small molecule compounds that induce apoptosis, a homogeneous, luminescent Caspase-Glo 3/7 assay was used. Wild type CHO-K1 cells were used to screen Tox21 libraries for identifying caspase-3/7 activity inducers. Also cytotoxicity of the compounds was tested in parallel by measuring the cell viability using CellTiter-Fluor assay system in the same wells.
Tox21 Assay Protocol Summary:
CHO-K1 cells were dispensed at 1,500 per well in 5uL of culture medium into white solid bottom 1536-well plates (Corning Life Sciences, Corning, NY) using a Multidrop Combi (Thermo Scientific, Waltham, MA) dispenser. The assay plates were incubated at 37 C and 5% CO2 for 5hr, and then 23nL of compounds dissolved in DMSO and positive control were transferred using a Pintool station (Wako, San Diego, CA). The assay plates were incubated at 37C and 5% CO2 for 17hr. For cytotoxicity read, after 16hr incubation at 37C, 1uL CellTiter-Fluor reagent (Promega Corporation, Madison, WI) was added to each well of the assay plates using Flying Reagent Dispenser (FRD, Aurora Discovery, San Diego, CA). After 1hr incubation at 37C and 5% CO2, the fluorescence signal was quantified using a ViewLux plate reader (PerkinElmer, Shelton, CT).
Potency means the concentration at half of the fitted maximal effect.

| SMILES | Potency |
| --- | --- |
| C=CCC1=C(C)[C@@H](OC(=O)[C@@H]2[C@@H](C=C(C)C)C2(C)C)CC1=O | 43.3 µM (active) |
| CCC(=O)C(CCN(C)C)(c1ccccc1)c1ccccc1 | inactive |
| CNC(=O)Oc1c(C(C)(C)C)cc(C)cc1C(C)(C)C | inactive |
| O=[N+]([O-])c1ccc2c3c(cccc13)CC2 | inactive |
| OC(Cn1cncn1)(c1ccc(F)cc1)c1ccccc1F (stereo not given) | inactive |
| Cc1nc(N)nc(N)n1 | inactive |
| CCC#N | inactive |
| CNCC(=O)c1ccc(O)c(O)c1 | inactive |
| COC(=O)c1ccccc1S(=O)(=O)NC(=O)Nc1nc(C)cc(C)n1 | inactive |
| CC(N)=S | inactive |
| CC(CC(C#N)(c1ccccc1)c1ccccc1)N(C)C (stereo not given) | inactive |
| CCN(Cc1ccc(Cl)nc1)/C(=C/[N+](=O)[O-])NC | inactive |
| ClC(Br)Br | inactive |
| O=P(O)(Oc1ccccc1)Oc1ccccc1 | inactive |
| O=C1OC(c2ccc(O)c(S(=O)(=O)O)c2)(c2ccc(O)c(S(=O)(=O)O)c2)c2c(Br)c(Br)c(Br)c(Br)c21 | inactive |
| CS(=O)(=O)c1cc(C(F)(F)F)ccc1C(=O)c1cnoc1C1CC1 | inactive |
| CC1CCCCC1NC(=O)Nc1ccccc1 (stereo not given) | inactive |
| CCOP(=S)(OCC)Oc1nc(Cl)n(C(C)C)n1 | inactive |
| CC1(C)C(=O)NC(=O)NC1=O | inactive |
| CC1(C)COP(Oc2ccccc2)OC1 | inactive |

| SMILES | Potency |
| --- | --- |
| CCSC(=O)N(CC)C1CCCCC1 | inactive |
| CCCCOC(=O)c1ccccc1C(=O)O | inactive |
| CC(=O)CCc1ccc2c(c1)OCO2 | inactive |
| Cc1ncsc1CCCl | inactive |
| O=C(O)c1ccc2[nH]cc(CCCCN3CC=C(c4ccccc4)CC3)c2c1 | inactive |
| CCS(=O)(=O)CCSP(=O)(OC)OC | inactive |
| N#Cc1c(Cl)cccc1Cl | inactive |
| CN1CCC(N(Cc2ccccc2)c2ccccc2)CC1 | inactive |
| O=C(CCCN1CCC(n2c(=O)[nH]c3ccccc32)CC1)c1ccc(F)cc1 | inactive |
| COP(N)(=S)Oc1ccccc1C(=O)OC(C)C (stereo not given) | inactive |
| O=C(Oc1ccc(Br)cc1)N1CCN2CCC1CC2 | inactive |
| CC(C)(C)OC(=O)c1ncn2c1[C@@H]1CCCN1C(=O)c1c(Br)cccc1-2 | inactive |
| O=[N+]([O-])c1cccc2c([N+](=O)[O-])cccc12 | inactive |
| C=C(C)CN(CC)c1c([N+](=O)[O-])cc(C(F)(F)F)cc1[N+](=O)[O-] | inactive |
| Nc1cnn(-c2ccccc2)c(=O)c1Cl | inactive |
| CCCCc1c(C)nc(NCC)[nH]c1=O | inactive |
| CCC(Cl)[N+](=O)[O-] (stereo not given) | inactive |
| C1CCC(C2CCCCC2)CC1 | inactive |
| N#CCCC#N | inactive |
| [O]=[Cd] | inactive |
